Results on 40 compounds are retold here after PubChem BioAssay (NCATS).

Molecules are shown by their SMILES. Inconclusive results are not listed. Unmarked numbers belong to inactive results. Activity calls are given as the source filed them. Calls follow the shape of the dose curve; as a rule, active = well fitted inhibition curve with a large enough effect; inconclusive = small, poorly fitted or top-dose-only effect; inactive = no such curve, though single readings can be large or run the other way.
Potency is read from the fitted curve at half-maximal effect.

A short description of the experiment: Primary fluorescence-based thiol-reactive (MSTI) qHTS assay for identification of artifact compounds. (AID 1845221). Also: nearly all actives have a fitted effect of over 65% in size.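 As to activity change, negative = thiol reactive: thiol-reactive compounds lower the probe fluorescence signal.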 The following applies: MSTI thiol-reactivity probe, 1 h; series mostly up to 53.8 µM; activity change, negative = thiol reactive: at the top concentration. The source says: PI: Alexander Tropsha Ph.D.
UNC Eshelman School of Pharmacy
University of North Carolina, Chapel Hill, North Carolina
Hits from high-throughput screening (HTS) of chemical libraries are often false positives due to their interference with the assay detection technology. In response to this problem, we generated the largest publicly available library of chemical liabilities and developed a free webtool to predict HTS artifacts, both of which are described herein. More specifically, we generated, curated, and integrated HTS datasets for thiol reactivity, redox activity, and luciferase (firefly and nano) activity. Using these curated datasets, we developed and validated several Quantitative Structure-Interference Relationship (QSIR) models to predict nuisance behavior. […] These models were employed for virtual profiling of the National Center for Advancing Translational Science's (NCATS) in-house library, and 256 compounds for each assay were selected for the experimental validation of nuisance behavior. The BA for these external predictions ranged from 58 to 78% for compounds within the applicability domains of the models. […] The models developed in this study, along with aggregation models previously developed by our group (SCAM Detective) were implemented in "Liability Predictor," an online tool which may be used as part of chemical library design or for triaging HTS hits. Both the models and the curated datasets are publicly available at https://liability.mml.unc.edu/.
SEQUENCE No. (e.g., 1, 2, 3, etc.); […] (e.g., Cells, Incubation, Reagent, etc.); VALUE; DESCRIPTION.
1; Reagent; 4 uL; […].
2; Compounds and control; 16 nL; Kalypsis pin tool (Wako USA) equipped with a 1536-well pin head.
4; Detection; Fluorescence, ViewLux microplate reader, 525 nm excitation, 598 nm emission.
NOTES (numbers refer to Sequence numbers above)
1. Assays determining (E)-2-(4-mercaptostyryl)-1,3,3-trimethyl-3H-indol-1-ium (MSTI) reactivity were performed as previously described in the literature with modifications for the quick identification of compounds reacting with thiol. In brief, 4 uL of MSTI or positive control Acetyl-MSTI (final concentrations of 4 uM and 4 uM, respectively) in assay buffer (2% DMSO in 1X PBS pH 7.4) was dispensed into all wells of a 1536-well assay plate (solid-bottom black plate; Greiner Bio One, Monroe, NC).
2. A Wako Pin-tool (Wako Automation, Richmond, VA) was used to transfer 16 nL of compounds (consisting of 7-plates in qHTS format, final concentration range 18.3 nM to 114 uM) or control MLS001163887 (final concentration range 1.22 nM to 40 uM).
3. Plates were centrifuged (121xg, 15 seconds) and incubated for 1 hour at room temperature protected from light.
4. Samples were read for fluorescence (Ex/Em = 525(20)/598(25) nm) on a ViewLux CCD imager (PerkinElmer). Data were normalized to Acetyl-MSTI (0% activity) and MSTI (100% activity) and the resulting percent inhibition data were fitted to a 4-parameter Hill equation using NCATS in-house software.
(Quantitative high-throughput screening tests each substance at several concentrations.)
`CNc1ccc2oc(C[C@H]3O[C@@]4(CC[C@H]3C)O[C@H](C(C)C(=O)c3ccc[nH]3)[C@H](C)C[C@H]4C)nc2c1C(=O)O` (stereo not given in full): the Potency is 2.38 µM (active).

Consider `CCC(C)C1NC(=O)C(C(C)=O)=C1O` (stereo not given), for which the “activity change, negative = thiol reactive” value (“activity change” below) was -11.8% [at 85.7 µM].

On to `C[C@@H](CN1CCC(n2c(=O)[nH]c3cc(Br)ccc32)CC1)NC(=O)[C@@H]1C[C@H]1c1ccccc1`, for which the “activity change” value is 113%.

`C[C@H]1CCC/C=C/C2C[C@H](O)C[C@H]2[C@H](O)/C=C/C(=O)O1` (stereo not given in full): the “activity change” value is 34%.

`CC(=O)NCCCOc1ccc(C(=O)N2CCC(N3C(=O)CCc4ccccc43)CC2)cc1`: the “activity change” value was 26.4%.

Consider `CC(=O)OC[C@]12[C@H](OC(C)=O)C(=O)[C@@H]3[C@@H](O)[C@@]14O[C@@]3(C)COC(=O)c1cccnc1[C@@H](C)[C@H](C)C(=O)O[C@@H]([C@H](OC(C)=O)[C@@H]2OC(C)=O)[C@]4(C)O`, for which the “activity change” value was 36.3% [at 25.6 µM].

For `CCCCCn1cc(C(=O)C2C(C)(C)C2(C)C)c2ccccc21`, the “activity change” value was 1.68%.

On to `C=CCN1CCC2(C)c3cc(O)ccc3C[C@H]1[C@H]2C`, for which the “activity change” value is 3.32%.

On to `COc1cc2c(c(OC)c1OC)-c1ccc(SC)c(=O)cc1[C@@H](NC(C)=O)CC2`, for which the “activity change” value was 33.2%.

In the case of `C[C@@]1(CO)[C@H](O)CC[C@@]2(C)[C@H]1CC[C@H]1C[C@@H]3C[C@@]12CC[C@]3(O)CO`, the “activity change” value was 13.4%.

On to `C[C@]12CCC(=O)C=C1CC[C@@H]1[C@@H]2[C@@H](O)C[C@]2(C)C(=O)CC[C@@H]12`, for which the “activity change” value is 29.3%.

On to `C[C@@H]1CCC2[C@@H](C)C(=O)OC3O[C@@]4(C)CCC1[C@]32OO4` (stereo not given in full), for which the “activity change” value was 31.4%.

As to `O=S(=O)(c1ccccc1F)N1CCOc2c(N3CCNCC3)cccc21`, the “activity change” value is -16.4%.

As for `O=C(OC[C@H]1O[C@@H](Oc2ccc(O)cc2CO)[C@H](O)[C@@H](O)[C@@H]1O)c1ccccc1`, the Potency is 3.67 µM (active).

Regarding `C/C=C(/C)C(=O)O[C@H]1[C@@H]2[C@H](C)C(=O)O[C@@H]2C[C@@H](C)[C@@H]2C=CC(=O)[C@]21C`, the “activity change” value was -17.3%.

Consider `CC(=O)O[C@@H]1[C@@H](O)[C@H]2O[C@@H]3C=C(C)[C@@H](O)C[C@]3(CO)[C@]1(C)[C@]21CO1`, for which the “activity change” value was -6.98%.

As to `C[C@H]1O[C@@H](n2cnc3c(N)ncnc32)C[C@@H]1O`, the “activity change” value is 17.5%.

For `CC1(C)C(=O)N(c2ccc(C#N)c(C(F)(F)F)c2)C(=S)N1c1ccc(C(N)=O)c(F)c1`, the “activity change” value is 178%.

As to `COc1ccc2c3c4n(c2c1)[C@@H](C=C(C)C)OOC(C)(C)C[C@@H]4N1C(=O)[C@@H]2CCCN2C(=O)[C@]1(O)[C@H]3OCC=C(C)C`, the “activity change” value was -3.37% [at 25.6 µM].

As for `CC1=C[C@H]2O[C@@H]3[C@H](O)[C@@H](O)[C@](C)([C@@]2(CO)C[C@@H]1O)[C@]31CO1`, the “activity change” value is -2.51%.

`COC1CC(O[C@H]2CC[C@]3(C=O)C4CC[C@]5(C)[C@@H](C6=CC(=O)OC6)CC[C@]5(O)[C@@H]4CC[C@@H]3C2)OC(C)C1O[C@@H]1O[C@H](CO)[C@@H](O[C@@H]2O[C@H](CO)[C@@H](O)[C@H](O)[C@H]2O)[C@H](O)[C@H]1O` (stereo not given in full): the activity change, negative = thiol reactive is -23.5% [at 11.5 µM].

Consider `CC1CCCC(=O)CCC/C=C/c2cc(O)cc(O)c2C(=O)O1` (stereo not given), for which the Potency was 14.7 µM (active).

`CC(C)C(=O)O[C@H]1[C@@H]2[C@H](C)C(=O)O[C@@H]2C[C@@H](C)[C@@H]2C=CC(=O)[C@]21C`: the “activity change” value is -0.247%.

Turning to `Cc1ccc(-n2nccn2)c(C(=O)N2CCN(c3nc4cc(Cl)ccc4o3)CCC2C)c1` (stereo not given), the “activity change” value is 26.3%.

For the compound `C[C@]12CC[C@H](O)C[C@H]1CC[C@@H]1[C@@H]2[C@H](O)C(=O)[C@]2(C)[C@@H](c3ccc(=O)oc3)CC[C@]12O`, the “activity change” value is 37.2%.

Take `CCC1(O)CCC2C3CCC4=CC(=O)CCC4C3CCC21CC` (stereo not given): the “activity change” value is 122%.

On to `CC1=CC(=O)[C@@H](O)[C@]2(C)C3[C@@H](O)[C@@H]4OC(=O)[C@@H]([C@H]4C)[C@]3(C)C(=O)C[C@@H]12` (stereo not given in full), for which the “activity change” value was 27.7%.

With `CN1C2CCC1CC(OC(=O)N1Cc3ccccc3NC1=O)C2` (stereo not given), the “activity change” value is -6.53%.

Consider `C[N@@+]1(CC2CC2)CC[C@]23c4c5ccc(O)c4O[C@H]2C(=O)CC[C@@]3(O)[C@H]1C5`, for which the “activity change” value is 6.15%.

On to `C=C1[C@@H](O)[C@]2(O)OC[C@]34C2[C@]2(C)C(C[C@H]3OC(=O)[C@H](O)[C@@]14O)C(C)=CC(=O)[C@H]2O` (stereo not given in full), for which the “activity change” value is -14.2% [at 25.6 µM].

`C/C=C1/CN2CC[C@]34C(=Nc5ccc(OC)cc53)C2C[C@@H]1C4(CO)C(=O)OC` (stereo not given in full): the “activity change” value was 10.2%.

As to `CC1=CC(=O)[C@@H](O)[C@@]2(C)C1C[C@H]1OC(=O)[C@H](O)[C@@]3(O)[C@@H](C)[C@@H](O)[C@H](O)C2[C@@]13C` (stereo not given in full), the “activity change” value was 9.14%.

Turning to `C#CCO[C@H]1CN2CCC1CC2`, the “activity change” value was 0.583%.

Consider `Cc1ccccc1CN1CCC(N2CCC(n3c(=O)[nH]c4ccccc43)CC2)CC1`, for which the “activity change” value was 12.7%.

As for `CC1=CC2OC3[C@H](O)C[C@@](C)([C@]34CO4)[C@@]2(CO)[C@H](O)C1=O` (stereo not given in full), the “activity change” value was -9.84%.

As to `C=C1C(=O)CC2OC2(C)CC2OC(=O)C(=C)C2C(O)C1OC(=O)/C(C)=C\C` (stereo not given), the “activity change” value is -9.4%.

For the compound `CO[C@@H]1C[C@H](O[C@H]2CC[C@@]3(C)C(CCC4C3CC[C@]3(C)[C@@H](C5=CC(=O)OC5)[C@@H](OC(C)=O)CC43O)C2)O[C@H](C)[C@@H]1O[C@H]1O[C@H](CO[C@@H]2O[C@H](CO)[C@@H](O)[C@H](O)[C@H]2O)[C@@H](O)[C@H](O)[C@H]1O` (stereo not given in full), the activity change, negative = thiol reactive is 43.8% [at 11.5 µM].

Regarding `CN(C)[C@@H]1C(=O)C(C(N)=O)=C(O)[C@@]2(O)C(=O)C3=C(O)c4c(O)ccc(Cl)c4[C@@](C)(O)C3C[C@@H]12` (stereo not given in full), the Potency is 1.68 µM (active).

With `C[C@@H]1Cc2c(Cl)cc(C(=O)N[C@@H](Cc3ccccc3)C(=O)O)c(O)c2C(=O)O1`, the “activity change” value was -7.89%.

As for `C/C=C(\C)C(=O)OC1CC2C(CC=C3CC(OC4CC(OC)C(OC5CC(OC)C(OC6CC(OC)C(OC7CC(OC)C(O)C(C)O7)C(C)O6)C(C)O5)C(C)O4)CCC32C)C2(O)CCC(C(C)=O)C12C` (stereo not given), the activity change, negative = thiol reactive is 0.247% [at 11.5 µM].
